# Shown is part of a subset that was picked to be rich in hits.
# ROC1-CUL1 inh: blocks human RBX1-Cullin-1 di-ubiquitin formation; inhibition, % at 10 µM; in vitro K48 di-Ub FRET, acceptor:donor ratio, 45 min; P62877+Q13616; 140,000 tested, 0.6% active; in the data active = inhibition above about 25%
# Target sequence (P62877 whole entry, looked up): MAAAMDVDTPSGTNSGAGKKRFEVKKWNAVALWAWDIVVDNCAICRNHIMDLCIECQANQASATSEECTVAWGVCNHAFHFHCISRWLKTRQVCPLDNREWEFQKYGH
# Target sequence (Q13616 whole entry, looked up): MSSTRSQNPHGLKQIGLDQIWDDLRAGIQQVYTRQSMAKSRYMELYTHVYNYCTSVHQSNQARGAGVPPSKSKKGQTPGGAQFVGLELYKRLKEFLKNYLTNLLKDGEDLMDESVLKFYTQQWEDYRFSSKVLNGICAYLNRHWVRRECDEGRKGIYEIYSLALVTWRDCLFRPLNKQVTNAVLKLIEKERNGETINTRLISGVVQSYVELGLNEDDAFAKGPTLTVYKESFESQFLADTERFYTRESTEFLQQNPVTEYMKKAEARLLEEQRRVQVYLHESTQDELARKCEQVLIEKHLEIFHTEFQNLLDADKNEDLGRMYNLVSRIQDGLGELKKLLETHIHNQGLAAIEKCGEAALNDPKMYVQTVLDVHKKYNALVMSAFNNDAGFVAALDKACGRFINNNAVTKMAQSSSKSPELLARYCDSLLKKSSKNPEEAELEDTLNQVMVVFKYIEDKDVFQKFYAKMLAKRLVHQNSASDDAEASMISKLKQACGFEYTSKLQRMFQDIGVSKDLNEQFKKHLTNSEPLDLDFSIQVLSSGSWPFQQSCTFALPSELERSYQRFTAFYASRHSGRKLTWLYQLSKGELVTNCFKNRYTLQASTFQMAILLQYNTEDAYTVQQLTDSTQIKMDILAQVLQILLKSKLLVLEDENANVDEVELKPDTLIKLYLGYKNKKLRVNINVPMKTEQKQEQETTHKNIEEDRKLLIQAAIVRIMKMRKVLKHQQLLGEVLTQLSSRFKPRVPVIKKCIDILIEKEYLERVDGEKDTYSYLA
# The depositor's hits bear a star.
SMILES,ROC1-CUL1 inh
CC(=O)Nc1ccc(S(=O)(=O)NNC(=O)COc2ccc(C)cc2Br)cc1,-16
C=CCCC(=O)N(Cc1ccncc1)CC1CCN(C2CCN(C)CC2)CC1,5
CCn1ccnc1CNC(=O)CC(c1ccccc1)c1cccc(Cl)c1 (configuration not stated),-5
COc1ccc(S(=O)(=O)Nc2cccc(N3CCOCC3)c2)c2ccccc12,9
CCOc1ccc2ccccc2c1C(=O)Nc1cnn(Cc2ccc(Cl)cc2Cl)c1,-8
COc1c(I)cc(I)cc1/C=C1/C(=O)NN(c2ccc(Cl)cc2)C1=O,47*
CCOc1cc(/C=C2\C(=O)NC(=O)N(c3ccc(Cl)cc3)C2=O)cc(Br)c1O,4
CC(=O)Nc1ccc(OCCCc2ccccc2)cc1,7
COc1ccc(CCNC(=S)S)cc1OC,99*
CC(C)CCN(C)c1ccc(/C=C2/C(=O)NN(c3ccc(Br)cc3)C2=O)cc1,0
CCOC(=O)C1=C(C)N=c2s/c(=C/c3ccccc3O)c(=O)n2C1c1ccc2c(c1)OCO2 (configuration not stated),-6
O=C(NNc1ncccc1[N+](=O)[O-])Nc1cccc2ccccc12,6
O=C1C(=O)N(c2nnc(SCc3ccccc3)s2)C(c2cccs2)C1C(=O)c1cc2ccccc2o1 (configuration not stated),2
Cc1ccccc1-c1nnc(NC(=O)NC(C)Cc2cccs2)s1 (configuration not stated),1
N=C1/C(=C\c2ccc(OC(=O)c3ccc(F)cc3)c(Cl)c2)C(=O)N=C2SC(c3ccco3)=NN12,13
CSc1nsc(SCCC(=O)Nc2ccccc2)n1,-4
CC1=Nc2nc(SCc3ccccc3)nn2C(c2cccs2)C1C(=O)Nc1ccccc1C (configuration not stated),2
O=C(COc1ccc(C2CCCCC2)cc1)Nc1ccc(CN2CCOCC2)cc1,-9
CCCNC(=O)C1CCN(Cc2c(F)cccc2Cl)CC1,-11
COc1cc(C(c2c(C)[nH][nH]c2=O)c2c(C)[nH][nH]c2=O)ccc1OC(=O)c1cccc(C)c1,9
CCOc1ccc2nc(SC3CC(=O)N(c4ccccc4C)C3=O)sc2c1 (configuration not stated),0
O=C1SC(SCc2ccccc2Cl)=N/C1=C\C=C\c1ccco1,88*
Cc1ccc(N2NC(=O)/C(=C/c3ccc(-c4ccccc4F)o3)C2=O)cc1C,-2
CN=C1CC=CC=C(C(=O)/C=C/c2cc(C)ccc2C)C1=O,3
Cc1nn(C)c(-c2n[nH]c(=S)n2-c2ccc(F)cc2)c1Cl,-5
SMILES,ROC1-CUL1 inh
NNS(=O)(=O)c1ccc2ccccc2c1,-1
COc1cc2c(cc1OC)C1=C(C3=CCC(=O)[C@@]3(C)CC1)[C@H](C)S2,25*
COc1ccc(Oc2ccc(N/N=C3\CCCCC3=O)cc2)cc1,11
O=C(NC(=S)Nc1ccc(N2CCN(C(=O)c3ccccc3)CC2)c(Cl)c1)c1cccnc1,-5
CC1=NC2=C(C(=O)CC(c3ccccc3)C2)C(c2ccccn2)C1C(=O)Nc1ccc(Br)cn1 (configuration not stated),0
Cc1ncc2c(c1-c1noc(-c3ccc(-c4ncc[nH]4)s3)n1)CCNC2,-5
COc1ccc(CC(=O)Nc2nc3c(s2)CCCC3)cc1,2
CCc1ccc(N2NC(=O)/C(=C/c3ccc(OC(=O)c4cccs4)c(OC)c3)C2=O)cc1,8
O=C(N/N=C/c1cc([N+](=O)[O-])ccc1Cl)c1cc2ccccc2cc1O,-3
CCOC(=O)Cn1cc(/C=C2\C(=O)NC(=O)N(Cc3ccccc3)C2=O)c2ccccc21,1
Cc1ccc(NC(=O)CN2C(=O)S/C(=C\c3ccc(N4CCOCC4)cc3C)C2=O)c(C)c1,-7
O=C1NN(c2ccc(I)cc2)C(=O)/C1=C\c1ccccc1O,-7
COC(=O)c1c(C)sc(-c2c(-c3ccc4c(c3)OCCO4)[nH]c3[nH]c(=O)[nH]c(=O)c23)c1O,8
CCOC(=O)C1=C(c2ccccc2)N=c2s/c(=C\c3cc([N+](=O)[O-])ccc3O)c(=O)n2C1c1cccc(OC)c1 (configuration not stated),60*
CNC(=O)Nc1ncc(Br)s1,5
Cc1nc2cc(S(=O)(=O)NC3CCCCCCC3)ccc2s1,2
Cc1cc(/C=C2\C(=O)NN(c3ccccc3)C2=O)c(C)n1-c1ccc(Cl)c(Cl)c1,0
COC(=O)c1ccc(/C=C2\SC(=S)N(CCCCCC(=O)O)C2=O)cc1,81*
COc1cc(NC(=S)N2CCN(c3ccccc3)CC2)c(OC)cc1Cl,5
COc1ccc(Cl)cc1N1C(=O)C2C(C1=O)C2(c1ccccc1)c1ccccc1 (configuration not stated),1
CCC1(N)C(=O)c2ccccc2C1=O,7
CC1(C)CC(NC(=O)NC23CC4CC(CC(C4)C2)C3)CC(C)(C)N1,5
O=C(O)c1ccc(C2Nc3cccc4cccc(c34)N2)cc1,93*
CN1C(=O)C(O)(CC(=O)c2ccc(Cl)s2)c2ccccc21 (configuration not stated),1
O=c1[nH]c(O)c(N=Nc2ccc(SC(F)(F)F)cc2)c(=O)[nH]1,13
SMILES,ROC1-CUL1 inh
CCOC(=O)N1CCN(C2Cc3ccc(F)cc3Sc3ccc(C(C)C)cc32)CC1 (configuration not stated),4
C=CCN1C(=O)C(C#N)=C(C)/C(=C\c2ccc(-c3ccc(Cl)c(C(=O)OC(C)C)c3)o2)C1=O,2
Cn1c(NCCN)nc2c1c(=O)n(Cc1ccccc1)c(=O)n2C,-2
CN1CCN(C(=O)c2c(NC(=O)c3ccccc3)sc3c2CCCC3)CC1,-2
N#C/C(=C\c1ccc(F)cc1)S(=O)(=O)c1ccccc1,9
CCOc1cccc2c1Oc1nc(-c3ccccc3)nc(SCC(=O)Nc3ccc(F)cc3)c1C2,-10
CC1(C)OC2OC(C(O)c3cc(O)c4c(c3O)C(=O)c3ccccc3C4=O)C(C)(O)C2O1 (configuration not stated),65*
CCOc1ccc(/C=C2/C(=O)NN(c3ccc(I)cc3)C2=O)cc1,-3
O=C1C(C=NCCO)C(c2ccc([N+](=O)[O-])cc2)=NN1c1ccc([N+](=O)[O-])cc1 (configuration not stated),0
CN1C(=O)/C(=C\c2ccc(-c3ccccc3C(=O)O)o2)SC1=S,4
c1ccc(N=C(Nc2ccccc2)C(=Nc2ccccc2)Nc2ccccc2)cc1,-8
Cc1cc(OCCOc2ccc(Cl)cc2/C=C2\C(=O)NN(c3ccccc3)C2=O)ccc1Cl,49*
O=C1C(=O)N(c2ccccc2)N=C(c2ccccc2)C1C(=O)c1ccccc1 (configuration not stated),-1
CN(CCc1ccccn1)Cc1nc(-c2ccc3c(c2)OCO3)no1,10
COc1cccc(/C=C2\C(=O)N(c3ccc(S(N)(=O)=O)cc3)N=C2C)c1,97*
C[n+]1c2cc3ccccc3cc2n2nc3c(cc21)c1cccc2cccc3c21,97*
O=C(O)c1ccc2c(c1)C1C=CCC1C(c1cccc3ccccc13)N2 (configuration not stated),95*
CN(C)c1ccc(C2C(C(=O)c3ccccc3)C(=O)C(=O)N2c2ccc(Cl)cc2)cc1 (configuration not stated),-2
Cc1ccc(N2NC(=O)/C(=C/c3cccc(Br)c3)C2=O)cc1,-12
O=C(O)c1ccc(Nc2nc(Cl)nc(Cl)n2)cc1-c1c2ccc(=O)cc-2oc2cc(O)ccc12,106*
CCOC(=O)Nc1sc2c(c1C(=O)OC)CCC(C(C)(C)C)C2 (configuration not stated),-9
COC(=O)c1csc([N+](=O)[O-])c1SC(C)=O,77*
O=C(c1ccc(N2CCCC2)nc1)N1CCC(Oc2cccnc2)CC1,-2
CC(C)=CCCC1(C)OC(=O)N(CCc2c(C)[nH]c3ccc(OC(F)(F)F)cc23)C1(C)O (configuration not stated),-8
O=S(=O)(O)c1ccc2c(S(=O)(=O)O)cccc2c1,5
O=C(CN1C(=O)S/C(=C\c2cccn2-c2cccc(C(=O)O)c2)C1=O)Nc1ccc(Cl)cc1,49*

# Screening data (PubChem BioAssay)
